Rows were chosen to be rich in hits. Some 28% of all compounds tested hit in one or more screens of this group.
CYP2C9 activ: CYP2C9 (human) activation | 96,000 tested, 1.4% active | activation factor at 5 µM | recombinant CYP2C9, luciferin-H conversion, luminescence; stronger effect = higher value; factor 1 = untreated enzyme, 0 = blocked | AID 1024 | P11712;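 active = activation factor of 2 or more for CYP2C9 at a 5 µM dose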
Target sequence (P11712 whole entry, looked up): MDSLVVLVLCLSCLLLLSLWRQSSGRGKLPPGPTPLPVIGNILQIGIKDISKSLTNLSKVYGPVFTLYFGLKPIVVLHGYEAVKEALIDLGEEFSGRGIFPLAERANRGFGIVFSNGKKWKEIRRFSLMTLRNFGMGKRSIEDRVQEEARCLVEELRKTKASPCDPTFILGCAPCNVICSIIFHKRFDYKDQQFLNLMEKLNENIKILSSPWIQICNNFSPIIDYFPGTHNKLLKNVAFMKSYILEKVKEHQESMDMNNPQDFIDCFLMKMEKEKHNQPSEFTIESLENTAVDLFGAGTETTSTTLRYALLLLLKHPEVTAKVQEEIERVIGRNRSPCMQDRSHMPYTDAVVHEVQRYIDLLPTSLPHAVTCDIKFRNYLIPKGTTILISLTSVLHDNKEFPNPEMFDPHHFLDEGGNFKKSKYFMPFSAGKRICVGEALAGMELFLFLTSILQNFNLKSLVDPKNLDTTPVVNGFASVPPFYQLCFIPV
CYP2C19 activ: activators of human cytochrome P450 2C19; recombinant CYP2C19, luciferin-H EGE luminescence; stronger effect = higher value; 0 = fully inhibited enzyme, 1 = untreated enzyme; activation factor at 5 µM; 96,000 tested, under 10 active; AID 1025;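 active = activation factor of at least 2 at 5 µM in the primary screen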
CYP2C19 inh: inhibitors of human CYP2C19. P33261. CYP2C19 Supersomes, luciferin-H EGE luminescence, 30 min. inhibition, % at 5 µM. 96,000 tested, 21% active. AID 778;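 active = CYP2C19 inhibition above a set limit at 5 µM in the primary screen, cut at about 50% in these data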
Mac1 fbg inh: blocks human CD11b/CD18 adhesion to fibrinogen | P05107+P11215 | 93,000 tested, 0.54% active | K562 CD11b/CD18 adhesion to fibrinogen, ATPlite luminescence; Mn2+ added to activate the integrin | AID 1497 | inhibition, % at 10 µM;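 active = primary inhibition of 50% or more at 10 µM, then 40% or more on retest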
CYP2C9 inh: blocks human cytochrome P450 2C9. P11712. CYP2C9 Supersomes, luciferin-H conversion, luminescence. inhibition, % at 5 µM. 96,000 tested, 20% active. AID 777;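 active = blocking of liver enzyme CYP2C9 beyond about 50% at 5 µM, limit read from the data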
CD11b adhes enh: increases human CD11b/CD18 adhesion to fibrinogen | AID 1499 | activation, % at 10 µM | K562 CD11b/CD18 adhesion to fibrinogen, ATPlite luminescence | 93,000 tested, 0.07% active;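 active = 10 µM primary screen giving 50% or more activity, confirmed by 40% or more on retest at that dose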
Large screens that a line does not name were inactive.

Cn1c(=O)c2c(nc(NCc3ccccc3)n2C)n(C)c1=O	none (no result: Mac1 fbg inh, CD11b adhes enh)
COc1cc(Br)c(C(C)NC(=O)c2cccc(Br)c2)cc1OC (stereo unspecified)	CYP2C19 inh 62, CYP2C9 inh 66
COc1ccccc1OC(=O)c1cc(Cl)nc2ccccc12	CYP2C9 inh 74.6
O=C(NCc1cccs1)c1cc(C2CC2)on1	none
COC(=O)C(C)(C)ONC(=O)Nc1ccccc1	none (no result: CYP2C9 activ, CYP2C19 activ, CYP2C19 inh, CYP2C9 inh)
CC(=O)N(C)c1ccc(OCC(O)CN(Cc2ccco2)S(=O)(=O)c2ccc(C)cc2)cc1 (stereo unspecified)	CYP2C9 inh 80.1
COc1ccc(CSc2n[nH]c(C)n2)cc1Br	none
CC(=O)c1cc(C)ccc1OC(=O)CCN1C(=O)C2C3c4ccccc4C(c4ccccc43)C2C1=O (stereo unspecified)	none (no result: Mac1 fbg inh, CD11b adhes enh)
CC(=O)CCCCn1c(=O)c2c(ncn2C)n(C)c1=O	CYP2C9 inh 51
O=C(N1CCOCC1)C12CC3CC(C1)CC(c1ccccc1)(C3)C2	none
CS(=O)(=O)N(CC(=O)N1CCN(c2cccc(Cl)c2)CC1)c1cccc(F)c1	none
COc1ccc(NC(=O)N2CCc3ccccc32)cc1	CYP2C19 inh 58.1
Cc1ccc(CNC(=O)CSc2n[nH]c(N)n2)cc1	none
Cc1ccccc1Cn1c(-c2cncs2)nc2ccccc21	CYP2C19 inh 76
Cc1ccc(S(=O)(=O)N(C)c2ccc(OCC(=O)NCc3ccco3)cc2)cc1	CYP2C9 inh 92.6
O=C(CCCn1c(=O)[nH]c2cc(Cl)ccc2c1=O)N1CCN(c2ccc([N+](=O)[O-])cc2)CC1	none
COc1ccc(CCN(C(=O)C(F)(F)F)C(C(=O)NC2CCCC2)c2cccs2)cc1OC (stereo unspecified)	CYP2C19 inh 85.3, CYP2C9 inh 88.0
CCN(CC)S(=O)(=O)c1cccc(NC(=O)C2SC(=Nc3ccc(C)cc3C)C(C(=O)NC(C)COC)=C2N)c1 (stereo unspecified)	CYP2C9 inh 82.8
O=C(NCC(=O)N1CCN(c2ncccn2)CC1)c1cccs1	CYP2C19 inh 59.1
CC(Oc1ccccc1)C(=O)Nc1nc2c(s1)C(=O)CC(C)(C)C2 (stereo unspecified)	CYP2C19 inh 56.6, CYP2C9 inh 60.7 (no result: Mac1 fbg inh, CD11b adhes enh)
O=C(NCc1ccc2c(c1)OCO2)c1cccs1	CYP2C19 inh 92.7, CYP2C9 inh 66.9
COc1cccc(OC)c1OCC(C)CNCC1CCCO1 (stereo unspecified)	none
O=C(Nc1nc(-c2ccc(Cl)s2)cs1)c1ccncc1	CYP2C19 inh 51
COc1cc(CC(=O)Nc2ncc(C)s2)cc(OC)c1OC	CYP2C19 inh 73, CYP2C9 inh 54
CCOC(=O)C(Oc1ccc(=O)n(-c2ccccc2)n1)C(C)=O (stereo unspecified)	CYP2C19 inh 56.3
COCCCn1c(Cc2csc(Nc3cccc(Cl)c3)n2)nnc1SCC(=O)OC	CYP2C19 inh 87.3, CYP2C9 inh 80.4
CCc1ccc(C(=O)Cn2ncc(Cl)c(Cl)c2=O)cc1	none
Cc1ccc(NC(=O)N2CCC(O)(c3ccc(Cl)cc3)CC2)cc1	CYP2C19 inh 95.6, CYP2C9 inh 70.7
COc1ccc(N(CC(=O)N2c3ccccc3CC2C)S(=O)(=O)c2c(C)noc2C)cc1 (stereo unspecified)	CYP2C19 inh 88, CYP2C9 inh 92
Cc1nc(CCNC(=O)Cc2ccccc2)cs1	none
O=C(N/N=C/c1cccnc1)C(O)(c1ccccc1)c1ccccc1	none
Cn1nc(Oc2nc(N3CCOCC3)nc(N3CCOCC3)n2)ccc1=O	none
Cc1noc(NS(=O)(=O)c2ccc(NC(=O)Nc3ccc(Cl)c(Cl)c3)cc2)c1C	none
Cc1nnc(SCC(=O)Nc2sc3c(c2C(N)=O)CCCC3)[nH]c1=O	CYP2C9 inh 68.8 (no result: Mac1 fbg inh, CD11b adhes enh)
CCc1c(C(=O)Nc2ccc(S(=O)(=O)N3CCOCC3)cc2)csc1C	none
O=C(CSc1nnnn1-c1ccc2c(c1)OCO2)NCc1cccs1	none
CN(C)S(=O)(=O)c1ccc(C(=O)Nc2ccccn2)cc1	none
O=C(CCn1c(=O)[nH]c2ccsc2c1=O)N(CCc1ccccc1)Cc1ccccc1	CYP2C19 inh 65, CYP2C9 inh 65
C=C1N(CCCCCC(=O)O)C(=O)OC12CCCCC2	none
Cn1nc(-c2ccccc2)c(C(=O)Nc2ccc(Cl)cc2)c1Cl	CYP2C19 inh 63 (no result: Mac1 fbg inh, CD11b adhes enh)
CCOC(=O)c1nn(-c2ccccc2)c(=O)c2c(N)scc12	none
Cc1ccc(N2CCN(C(=O)c3ccccc3Br)CC2)c(C)c1	CYP2C19 inh 98.2, CYP2C9 inh 62.3
CCOC(=O)C1CCN(C(=O)CSc2cc(=O)n(CC)c3ccccc23)CC1	CYP2C19 inh 60.2
CCOC(=O)c1c(C)[nH]c(C)c1-c1ccccc1OC	CYP2C19 inh 66.7 (no result: Mac1 fbg inh, CD11b adhes enh)
COc1ccccc1CNC(=O)c1ccccc1NS(C)(=O)=O	CYP2C9 inh 75
O=S1(=O)c2cccc3cccc(c23)N1Cc1ccc(-c2nnco2)cc1	CYP2C19 inh 68, CYP2C9 inh 53
NNC(=O)c1cccc(COc2cccc(Br)c2)c1	CYP2C19 inh 98, CYP2C9 inh 68 (no result: Mac1 fbg inh, CD11b adhes enh)
CS(=O)(=O)N(CCc1ccccc1)CC(=O)N1CCN(Cc2ccc3c(c2)OCO3)CC1	none
CCn1c(SCC(=O)c2[nH]c(C)c(C(C)=O)c2C)nnc1-c1cccs1	CYP2C19 inh 64
C=C(C)Cn1c(N(CCO)Cc2ccccc2)nc2c1c(=O)[nH]c(=O)n2C	none
Cc1ccc(C2NC(=O)Cc3ccccc32)cc1 (stereo unspecified)	CYP2C19 inh 65
COCCCN1C(=O)c2ccc(C(=O)O)cc2C1=O	none
Cc1cccc(OCCCn2c(=O)sc3ccccc32)c1	none
C/C(=C\C#N)n1nc(C)cc1N	none
Cc1ccc(C(C(=O)NC2CCCC2)N2CCCC(C)C2)cc1 (stereo unspecified)	none
c1csc(CN2CCOCC2)c1	CYP2C19 inh 93.7, CYP2C9 inh 100.3
CCOC(=O)C1CCCN(C/C(O)=C(\C#N)c2nc(-c3ccccc3)cs2)C1 (stereo unspecified)	none
Cc1cc(C(c2nnnn2Cc2ccccc2)N2CCOCC2)c(C)n1-c1ccc2c(c1)OCO2 (stereo unspecified)	CYP2C19 inh 96, CYP2C9 inh 90
CCC(C)NC(=O)CSc1ncccc1C(=O)O (stereo unspecified)	none
Cc1cccc2cc(C(c3nnnn3Cc3ccc4c(c3)OCO4)N3CCCC3)c(=O)[nH]c12 (stereo unspecified)	CYP2C9 inh 50
COc1ccc(N2C(=O)CSC2c2cccc(F)c2)c(OC)c1 (stereo unspecified)	none
Cc1ccc([N+](=O)[O-])cc1NC(=O)c1ccc(C(C)(C)C)cc1	none (no result: Mac1 fbg inh, CD11b adhes enh)
CCCc1nc2oc3cc(OC)ccc3c(=O)c2c(=O)n1Cc1ccco1	none
